Bioassay records deposited in PubChem by National Center for Advancing Translational Sciences (NCATS).
Pf growth 96h – Primary qHTS for delayed death inhibitors of the malarial parasite plastid, 96 hour incubation; P. falciparum luciferase reporter growth, 96 h; Potency, µM (doses to about 28.7 µM), usual class: inhibitors; hit rate 6.9% among 320,000; AID 504834, 2011
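Compounds incubated with erythrocytes infected by luciferase-expressing P. falciparum (2% hematocrit, 0.05% parasitemia final) for 96 hours, 37 C in 5% CO2. Growth inhibition scored as decreased luciferase luminescence.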
Pf growth 48h – Primary qHTS for delayed death inhibitors of the malarial parasite plastid, 48 hour incubation. P. falciparum luciferase growth in erythrocytes, 48 h. Potency, µM (doses to about 28.7 µM), most hits filed as inhibitors. hit rate 5.9% among 310,000
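First compound was added to culture medium, then infected red cells at 0.1% parasitemia and 2% hematocrit (final). After incubation at 37 C under 5% CO2, luciferase detection reagent was dispensed and light output recorded.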
HCMV inh – qHTS Assay for inhibitors of the human cytomegalovirus (HCMV) | HFF cells, HCMV-luciferase reporter, 72 h; stronger effect = lower value | activity change, negative = inhibition, % at 57.5 µM | hit rate 4.5% among 410,000 | AID 1259415, 2018; in the data active means activity change below about -60%; inconclusive means no clear call, values can overlap the other calls; inactive means above about -39%
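Compounds were evaluated in HFFs infected with an HCMV luciferase reporter virus (MOI 1 PFU/cell). Luciferase in lysates collected 72 h post infection served as the replication measure.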
Sm TGR inh – qHTS Assay for the Inhibitors of Schistosoma Mansoni Peroxiredoxins | purified TGR, DTNB reduction, TNB absorbance 405 nm | AID 485364, 2010 | Potency, µM (highest dose often 114 µM), actives largely listed as inhibitors | Schistosoma mansoni thioredoxin glutathione reductase (TGR), Q962Y6 | hit rate 3% among 360,000; further: nearly all actives have a fitted effect of over 60% in size
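First, TGR (20 nM dispensed) and NADPH were mixed with compound. Second, a 15 min room-temperature incubation followed. Third, further NADPH and then DTNB were added to start the reaction. Finally, TNB absorbance was monitored kinetically.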
FBPA Giardia inh – qHTS Assay for Inhibitors of Fructose-1,6-bisphosphate Aldolase from Giardia Lamblia. hit rate 0.71% among 290,000. AID 2451, 2010. A8B2U2. Potency, µM (highest dose often 59.6 µM), most hits filed as inhibitors. purified Giardia FBPA; further: nearly all actives have a fitted effect of over 55% in size
Target sequence (A8B2U2 whole entry, looked up): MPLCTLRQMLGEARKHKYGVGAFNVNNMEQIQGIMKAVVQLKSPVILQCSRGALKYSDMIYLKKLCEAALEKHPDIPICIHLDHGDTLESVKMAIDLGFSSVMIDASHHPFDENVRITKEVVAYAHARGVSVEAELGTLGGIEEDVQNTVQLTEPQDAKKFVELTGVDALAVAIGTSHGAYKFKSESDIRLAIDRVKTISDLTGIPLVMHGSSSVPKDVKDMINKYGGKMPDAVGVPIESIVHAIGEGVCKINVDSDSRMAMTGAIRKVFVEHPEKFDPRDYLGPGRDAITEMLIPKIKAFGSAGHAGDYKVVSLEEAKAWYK
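Giardia FBPA (40 nM reagent) was preincubated 10 min at RT with compound (up to 57.5 uM final), then substrate plus GAPDH/TPI/NAD/arsenate coupling system with diaphorase/resazurin was added; resorufin fluorescence (525/598 nm) was read after 20 min.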
Each line names hits and unclear results; the compound was inactive in the other large screens; ! = a repeat was not active. In the library only some 14% were active in any assay of this set; here they are far more common. Unless noted, the call rests on the fitted dose curve; in most records, active means well fitted curve in the direction sought with a large enough effect; inconclusive means small, poorly fitted or top-dose-only effect, or another doubt; inactive means no such curve, though single readings can be large; an effect the other way counts as inactive or inconclusive.

CC1=C(C(=O)Nc2ccccc2)C(c2coc3ccccc3c2=O)C2=C(CCCC2=O)N1 (centres undefined)	none
O=C(CCCc1ccccc1)NCCS(=O)(=O)N1CCN(c2ccccc2)CC1	none (no result: Pf growth 96h, Pf growth 48h, Sm TGR inh, FBPA Giardia inh)
Cc1ccc(S(=O)(=O)N/N=C\c2ccc3c(c2)OCO3)cc1C	none (no result: FBPA Giardia inh)
Cc1ccccc1NC(=O)CSC1=C(C#N)C(c2ccsc2)CC(=O)N1 (centres undefined)	HCMV inh -62 (no result: Pf growth 96h)
C#CC[N+](C)(C)CC#Cc1ccc(C)cc1	Pf growth 96h inconclusive, Pf growth 48h 1.9µM, HCMV inh -90
COc1ccc(OC)c(N/C=C/C(=O)c2ccccc2)c1	Pf growth 96h inconclusive, Pf growth 48h inconclusive, HCMV inh -77.6
CCOC(=O)c1c(NC(=O)CSc2nnc(C)s2)sc2c1CCCCC2	none
COc1cc(C(CC(=O)NCc2ccc(F)cc2)N2Cc3ccccc3C2=O)cc(OC)c1OC (centres undefined)	none (no result: Pf growth 96h, Pf growth 48h, FBPA Giardia inh)
Oc1ccc2ccccc2c1/C=N/n1cnnc1	none
COc1ccccc1CCNC(=O)CCCn1c(=O)c2cccn2c2cccnc21	none (no result: Pf growth 96h, Pf growth 48h, FBPA Giardia inh)
O=[N+]([O-])c1ccc(C[n+]2cccc3ccc4cccnc4c32)cc1	Pf growth 96h inconclusive, Pf growth 48h 0.26µM, HCMV inh -96, FBPA Giardia inh inconclusive
O=[N+]([O-])c1cc([N+](=O)[O-])c2nonc2c1Nc1ccc(O)cc1	Pf growth 48h inconclusive, Sm TGR inh 32µM
COc1ccc(-n2c(SCC(=O)NCC3CCCO3)nc3c(c2=O)SC(C)C3)cc1 (centres undefined)	Pf growth 96h inconclusive, Pf growth 48h 12µM
O=C(CSCc1cc(=O)n2ccsc2n1)Nc1ccc(F)cc1	Pf growth 96h inconclusive (no result: FBPA Giardia inh)
COc1ccc(N2CCN(C(=O)CN(c3ccc(OC)cc3)S(=O)(=O)c3ccccc3)CC2)cc1	Pf growth 48h 11.7µM
Cc1ccc(NC(=O)Cn2c(=O)n(CCC(C)C)c(=O)c3cccnc32)cc1C	none (no result: Pf growth 96h, Pf growth 48h, FBPA Giardia inh)
CCN(CC)S(=O)(=O)c1cccc(NC2=NCC(C)S2)c1 (centres undefined)	none
c1ccc2c(c1)CCN(c1nc(CN3CCOCC3)nc3sc4c(c13)CCCC4)C2	Pf growth 96h inconclusive, Pf growth 48h 15µM
N#Cc1ccccc1OCC(=O)Nc1cccc(S(=O)(=O)N2CCCCCC2)c1	Pf growth 96h inconclusive, Pf growth 48h 13µM (no result: FBPA Giardia inh)
CCc1nc2ccc(C(=O)NCc3ccccc3OC)cn2c1N(CC)CCN(C)C	none (no result: Pf growth 96h, Pf growth 48h, Sm TGR inh, FBPA Giardia inh)
CC(=O)NC(c1ccc(C(C)C)cc1)c1c(O)ccc2ccccc12 (centres undefined)	none (no result: Pf growth 96h, Pf growth 48h, Sm TGR inh, FBPA Giardia inh)
CCOc1ccc(NC(=S)NC(=O)c2ccco2)cc1	Sm TGR inh 13µM
N#Cc1cccc(-c2cc(NCc3cccnc3)ncn2)c1	none (no result: Pf growth 96h, Pf growth 48h, HCMV inh, Sm TGR inh)
CC(=O)N1c2ccc(S(=O)(=O)N3CCCC(C(=O)NCc4ccccc4Cl)C3)cc2CC1C (centres undefined)	Pf growth 96h inconclusive, Pf growth 48h inconclusive
C/C(=N/NC(=O)CNC(=O)C1COc2ccccc2O1)c1ccc2c(c1)OCCO2 (centres undefined)	Pf growth 96h inconclusive, HCMV inh -73
CCS(=O)(=O)N1CCC2(CC1)OC(=O)C(C)=C2C(=O)NCc1ccc(OC)c(OC)c1	none (no result: Pf growth 96h, Pf growth 48h, FBPA Giardia inh)
COc1cc(/C=N\NC(=O)CC(=O)NCCc2ccccc2)ccc1O	Pf growth 96h 10.4µM
C=CCN(c1ccc(C(=O)NCCN2CCOCC2)cc1)S(C)(=O)=O	none
O=C(NCc1ccccc1)c1ccc(S(=O)(=O)N2CCCc3ccccc32)cc1	Pf growth 96h inconclusive
Cc1cc(C(=S)N2CCOCC2)c(C)n1-c1ccc(Cl)cc1	Pf growth 48h inconclusive, HCMV inh inconclusive, FBPA Giardia inh inconclusive
Cc1ccc(Cn2nc(C)c(NC(=O)c3cc(-c4ccc5c(c4)OCO5)on3)c2C)cc1	Pf growth 48h inconclusive, HCMV inh -60
COc1ccc(C(=O)Nc2nc3ccccc3s2)c(OC)c1	Pf growth 96h 13µM, Pf growth 48h inconclusive, HCMV inh -97
OC1COC(c2ccccc2)OC1C(O)C1OC(c2ccccc2)OCC1O (centres undefined)	none (no result: Pf growth 96h, Pf growth 48h, Sm TGR inh, FBPA Giardia inh)
CCCCN(C)CC(O)Cn1cc(/C=C/C(=O)c2ccc(OC)c(OC)c2)c2ccccc21 (centres undefined)	HCMV inh -107.7 (no result: Pf growth 96h, Pf growth 48h, FBPA Giardia inh)
CCOC(=O)c1c(NC(=O)c2ccc(S(=O)(=O)N3CCC(C)CC3)cc2)sc2c1CCN(C)C2	HCMV inh -82.3 (no result: Pf growth 96h, Pf growth 48h, FBPA Giardia inh)
